We go through 40 compounds from PubChem BioAssay (NCI).

The panel holds about 83,000 compounds, 20% with a hit somewhere; the sample as a whole holds those more often.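 48-hour exposure, single concentration, 96-well plates; percent growth endpoint where 0 means no net growth. Active: below 10.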 Activity calls are given as the source filed them.

In the assay the test system is UO-31 renal. Briefly: NCI-60 one-dose screen, 48 h (100 = growth as untreated, 0 = no growth, -100 = all killed). Conditions: 10 µM. The method, then:
Growth inhibition of the UO-31 human tumor cell line is measured as a screen for anti-cancer activity. Cells are grown in 96 well plates and exposed to the test compound for 48 hours. Compounds are tested at a single concentration, which is 10^-5 M for most compounds. The reported endpoint is percent growth (GI% or GIPRCNT), where numbers from 0 - 100% represent growth inhibition, and numbers from -100% - 0 represent cell death. For example, a value of 40 represents 60% growth inhibition. A value of 0 means no net growth occurred over the course of the experiment. A value of -40 indicates 40% of cells at the beginning of the experiment died by the end of the experiment. A value of -100 means all cells are dead at the end of the experiment.
NCI-60 Human Tumor Cell Lines Screen was performed using the standard one-dose NCI protocol, which is described in more detail at https://dtp.cancer.gov/discovery_development/nci-60/default.htm.
Compounds with GIPRCNT values below 10 were considered active. Activity score was based on GIPRCNT using the following formula: […]
Score is 0 for GIPRCNT values of 100 or above, 50 for GIPRCNT values of 0, and 100 for GIPRCNT values of -100.
Take `O=C(CSc1nnc(-c2ccc3nc(-c4ccc(Cl)cc4)[nH]c3c2)o1)Nc1ccc(Cl)cc1`: the growth was -45.4% (active).
With `Cc1ccc(CNC(=O)Cc2ccc3c(c2)CN(C2CCC(=O)NC2=O)C3=O)cc1` (stereo not given) the figure was -21.3% (active); with `COc1cc(C2CC(c3ccc(C)cc3)=Nc3c(N)nc(N)nc3N2)ccc1Oc1nc(Nc2ccc(F)cc2)nc(N(C)C)n1` (stereo not given), 53.3% (inactive).
In the case of `CN1CCc2c(sc3ncnc(N/N=C/c4ccc5ccccc5c4)c23)C1` it was 60.5% (inactive); in that of `CC1(c2ccccc2)NC(=O)N(CC(=O)Nc2ccc(C(=O)/C=C/C=C/c3ccccc3)cc2)C1=O` (stereo not given), 54.9% (inactive).
In the case of `O=C(c1ccc(Cl)cc1)C1[C@H](c2ccc(Br)cc2)[C@@H](c2ccccc2)NC12C(=O)Nc1ccc(Br)cc12` (stereo not given in full) it was -75.7% (active); in that of `O=S(=O)(Nc1ncccn1)c1ccc(-n2c(-c3ccc(Br)cc3)nc(-c3ccccc3)c2-c2ccccc2)cc1`, 20.1% (inactive); in that of `N#Cc1c(NC(=O)c2ccc(C(F)(F)F)c(Cl)c2)sc2c1CCC(=O)C2`, -98.8% (active).
`CCN(CC)CCOc1ccc(C(=C(C)c2ccccc2)c2ccc(OCCN(CC)CC)cc2)cc1`: the growth is -41.6% (active).
On to `CCC(C)S(=O)(=O)c1oc(-c2ccc(C)cc2)nc1S(=O)(=O)c1ccccc1` (stereo not given), for which the growth is -100% (active).
In the case of `COc1ccc(C(=O)/C=C/c2cc(F)cc(C(F)(F)F)c2)cc1S(N)(=O)=O` it was -92.7% (active); in that of `O=C(Nc1ccc(OCC(=O)c2ccccc2)cc1)Nc1ccc(Cl)c(C(F)(F)F)c1`, 17.6% (inactive); in that of `Cc1nc(Nc2nc(C)c3ccc(OCCN4CCOCC4)cc3n2)[nH]c(=O)c1C`, -63.8% (active).
With `COc1ccc(CCN2C(=O)/C(=C/c3csc(C#N)n3)SC2=S)cc1` the figure was -43.9% (active); with `CN1CCN(c2ccc(Nc3nc(NCCCNC(=O)C4CCCCC4)c4sccc4n3)cc2)CC1`, 62.4% (inactive); with `O=C(/C=C/Nc1ccc(F)cc1F)c1ccc2c(c1)Nc1ccccc1S2`, 80.3% (inactive).
With `C=CCn1c(SCC(=O)Nc2ccc(C(=O)/C=C/c3ccccc3)cc2)nnc1-c1c[nH]c2ccccc12` the figure was 31.2% (inactive).
Regarding `COc1cccc(-c2nn(-c3ccccc3)cc2-c2ccnc(NCCCNC(=O)Nc3ccc(F)cc3)c2)c1`, the growth is 17.7% (inactive).
In the case of `COc1cc2c3c(n(CCCn4ccnc4)c(=O)c2cc1OC)-c1nc2c(cc1C3=O)OCO2` it was 26.5% (inactive); in that of `O=C(Nc1cccc(C(F)(F)F)c1)c1cncc(C#Cc2cnc3cccnn23)c1`, 30.4% (inactive).
In the case of `Cc1ccc(/C=C/C(=O)c2ccc(S(=O)(=O)NCCNc3nc(Nc4ccc(F)cc4)nc(N(C)C)n3)cc2)cc1` it was 36.8% (inactive); in that of `Cn1cc(/C=N/Nc2ccnc3cc(Cl)ccc23)c2ccccc21`, -90.1% (active).
In the case of `CCCCCCCCCCCCCCCCCCCC(=O)NCCc1c[nH]c2ccc(OC(=O)NOCCOCCOCCOCCOCCOCCOCCOCCOCCOCCOCCOCCOCCOCCOCCOCCOCCOCCOCCOCCOCCOCCOC)cc12` it was 61.8% (inactive); in that of `O=[N+]([O-])c1ccc(-c2nc(-c3ccccc3)c(-c3ccccc3)n2-c2ccc(S(=O)(=O)Nc3ncccn3)cc2)cc1`, 22.1% (inactive).
Turning to `Cc1ccc(C(=O)NCCCNc2nc(Nc3ccc(N4CCN(C)CC4)cc3)nc3ccsc23)cc1`, the growth is 56.7% (inactive).
In the case of `CC(C)c1ccc(C(=O)Nc2sc3c(c2C(N)=O)CCC(=O)C3=O)cc1` it was 59.7% (inactive).
Regarding `O=C1Nc2ccc(Cl)cc2/C1=C/c1cccc(OCc2ccccn2)c1`, the growth is 8.26% (active).
In the case of `COc1ccc(C(=O)CSc2nnc(-c3c[nH]c4ccccc34)n2-c2ccccc2)cc1` it was 32.6% (inactive); in that of `O=C(NCCCCCCCCCC[P+](c1ccccc1)(c1ccccc1)c1ccccc1)c1ccc(-n2nc(-c3ccccc3O)nc2-c2ccccc2O)cc1`, -84.3% (active); in that of `COc1ccc2[nH]cc(/C=N/Nc3cccc(Cl)n3)c2c1`, 33.5% (inactive).
With `CC(C)C(=O)Nc1ccc(C(=O)NC(=S)Nc2ccc(C(=O)O)cc2)cc1` the figure was 88.4% (inactive).
In the case of `CN(C(=O)c1ccc(C(C)(C)C)cc1)c1sc2c(c1C#N)CCC(=O)C2` it was -98.5% (active).
Turning to `CCCCSc1nc(Nc2ccc(/C(C)=N/NC(N)=S)cc2)c(C#N)c(-c2ccccc2)n1`, the growth was 11.8% (inactive).
Regarding `O=C1Nc2ccc(Cl)cc2/C1=C/c1ccc(OCc2ccccn2)cc1`, the growth is 59.6% (inactive).
In the case of `CN1CCN(c2ccc(C(=O)/C=C/c3cc(Br)ccc3F)cc2)CC1` it was 44.2% (inactive); in that of `COc1cc(Cn2c(C(F)(F)F)cc3c(Cl)ncnc32)ccn1`, 68.3% (inactive).
In the case of `O=C(c1ccc(Cl)cc1)C1[C@H](c2ccccc2Br)[C@@H](c2ccccc2)NC12C(=O)Nc1ccccc12` (stereo not given in full) it was 13.1% (inactive).
With `CC(=C(c1ccc(OCCN2CCCCC2)cc1)c1ccc(OCCN2CCCCC2)cc1)c1ccccc1` the figure was 2.17% (active).
Consider `Cc1cccc(-c2nc(Nc3ccccc3C(=O)O)c3ccccc3n2)c1`, for which the growth was 31% (inactive).
With `O=c1[nH]c2ccccc2cc1CSc1ccc(Nc2nccc(-c3ccc4c(c3)OCO4)n2)cc1` the figure was 95.6% (inactive).
